Screening results deposited in PubChem BioAssay by National Center for Advancing Translational Sciences (NCATS).
Hits are enriched below; roughly 5.9% of the tested compounds scored in any of these assays.
RORgamma inh = ROR gamma (mouse) transcription inhibition; P51450; Drosophila S2 Gal4-RORgamma UAS-luciferase reporter, 20 h; Potency, µM (highest dose often 53.6 µM), for the others: top-dose activity change, negative = inhibition, hits mostly inhibitors; 5.4% of 310,000 active; AID 2551; also: % is scaled to controls: 0 for no effect and ±100 for the full control effect; nearly all actives have a fitted effect of over 60% in size
Target sequence (P51450 whole entry, looked up, the tested form may be a part): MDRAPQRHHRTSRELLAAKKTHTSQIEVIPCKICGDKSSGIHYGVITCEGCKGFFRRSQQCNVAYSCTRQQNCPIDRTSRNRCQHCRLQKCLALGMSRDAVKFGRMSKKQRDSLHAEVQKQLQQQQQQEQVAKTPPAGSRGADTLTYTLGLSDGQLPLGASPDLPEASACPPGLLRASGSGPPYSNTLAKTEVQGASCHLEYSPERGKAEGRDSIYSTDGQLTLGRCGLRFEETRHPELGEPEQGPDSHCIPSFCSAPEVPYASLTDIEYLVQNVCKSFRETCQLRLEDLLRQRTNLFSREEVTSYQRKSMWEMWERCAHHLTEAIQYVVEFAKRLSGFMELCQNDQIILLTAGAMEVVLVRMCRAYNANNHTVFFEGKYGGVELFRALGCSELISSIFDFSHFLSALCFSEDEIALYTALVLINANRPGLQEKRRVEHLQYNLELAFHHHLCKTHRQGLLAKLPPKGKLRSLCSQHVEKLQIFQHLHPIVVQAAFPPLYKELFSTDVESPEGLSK
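Drosophila Schneider cells stably carrying a metallothionein-driven Gal4 DBD–ROR gamma fusion and a UAS-Photinus luciferase reporter were exposed to compound for 1 hr, then induced with copper sulfate (700 uM final) for 20 hr at ambient temperature before luminescence reading.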
Gal4-VP16 FLuc = Gal4-VP16 reporter inhibition counter-screen | Drosophila S2 Gal4-VP16 UAS-luciferase, luminescence, 20 h | Potency, µM (doses to about 53.6 µM), for the others: top-dose activity, negative = inhibition, usual class: inhibitors | 3.5% of 310,000 active | AID 2546;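 also: Gal4-VP16 expression switched on by copper sulfate through the metallothionein promoter; % is scaled to controls: 0 for no effect and ±100 for the full control effect; nearly all actives have a fitted effect of over 50% in size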
GLP1R inv ag = GLP-1 receptor (human) inverse agonism; HEK293 GLP-1R CRE-luciferase, luminescence, 24 h; GLP-1R form is constitutively active; 1.6% of 410,000 active; Potency, µM (highest dose often 38.3 µM), inactives show at the top dose activity change, negative = inhibition, actives largely listed as inhibitors; also: % is scaled to controls: 0 for no effect and ±100 for the full control effect; nearly all actives have a fitted effect of over 55% in size
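Inverse agonists were sought by their lowering of basal cAMP reporter luciferase output in HEK293 cells stably carrying constitutively active human GLP-1R, after 24 h compound treatment.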
GLP1R cytotox = cytotoxic in the GLP-1 receptor inverse agonist counter-screen | HEK293 cAMP-luciferase reporter cells, luminescence, 24 h | Potency, µM (top dose mostly 38.3 µM), inactives show at the top dose activity change, negative = inhibition, hits mostly inhibitors | 0.13% of 410,000 active | AID 624418;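 also: loss of luciferase light is scored as toxicity; % is scaled to controls: 0 for no effect and ±100 for the full control effect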
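To flag toxic compounds, the library was rerun on cells for 24 hr at 37 deg C and 5% CO2. Viability-linked luminescence was captured 12 min after adding luciferase detection reagent.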
GLP-1R agonist = activates the human GLP-1 receptor. Potency, µM (highest dose often 45.6 µM), for inactives: at the top dose activation, most hits filed as activators. 0.007% of 380,000 active. P43220. HEK293 GLP-1R CRE-luciferase, luminescence, 4-6 h; cells express a hypersensitive GLP-1R form. AID 624172; also: % of control where 0% means no effect
The depositor's hits bear a star; ? = inconclusive; · = not tested or not shown; [ ] = another dose, or the depositor's remark. Calls follow the shape of the dose curve; as a rule, active = well fitted curve in the direction sought with a large enough effect; inconclusive = small, poorly fitted or top-dose-only effect, or another doubt; inactive = no such curve, though single readings can be large; an effect the other way counts as inactive or inconclusive. Potency is read from the fitted curve at half-maximal effect.

SMILES	RORgamma inh	Gal4-VP16 FLuc	GLP1R inv ag	GLP1R cytotox	GLP-1R agonist
CC(C)(C)c1ccc(OCCCn2ccnc2)cc1	-115%	25µM*	?	0%	13%
Cc1ccc(C(=O)NC2CCCCCCC2)c(Cl)c1	7.1µM*	8.9µM*	4µM*	6%	0%
COc1ccc(C)cc1S(=O)(=O)Nc1cc(Cl)ccc1Cl	?	5%	8.9µM*	11%	-34%
C[C@H](O)CN(C)C	-3%	-6%	·	·	-3%
CCOc1cc(/C=C2\CN(C)C/C(=C\c3ccc(O)c(OCC)c3)C2=O)ccc1O	?	?	?	?	-6%
Cc1ccccc1-n1c(-c2ccco2)n[nH]c1=S	11µM*	?	1%	20%[1.53 µM]	-1%
CN(CC(=O)Nc1ccc(OC(F)(F)F)cc1)C(=O)Cc1ccc2c(c1)CCC2	·	·	5.6µM*	1%	2%
CCC1(CC)Cc2ccccc2-c2nc(CN(C)C)[nH]c(=O)c21	6.3µM*	7.1µM*	?	?	?
Cc1ccc2[nH]c(=O)c(NC(N)=S)nc2c1	11µM*	?	0%	-27%	-2%
CCOc1cc(C2C(C#N)=C(N)OC(C)=C2C(C)=O)c(Br)c(Br)c1OC(C)C (stereo not drawn)	?	13µM*	?	?	-2%
CCN(CC)CCCn1c(=S)[nH]c2ccc(Cl)cc2c1=O	11µM*	?	-5%	0%	-2%
CC(NC(=O)c1ccco1)C12CC3CC(CC(C3)C1)C2 (stereo not drawn)	·	·	10µM*	1%	-2%
CC(=O)OC[C@@H]1O[C@@H](O/N=C2/C[C@@H](O)[C@@H](O)[C@@H]3[C@@H]4C(=O)N(C(C)(C)C)C(=O)[C@H]4CC[C@@H]23)[C@H](OC(C)=O)[C@H](OC(C)=O)[C@@H]1OC(C)=O	-2%[10 µM]	-4%[10 µM]	·	·	·
CC(=O)c1ccc(OCC(O)CN(C)CCOc2ccc(Br)cc2)cc1 (stereo not drawn)	-1%	4%	10µM*	10%	0%
CS(=O)(=O)c1ccc(C(=O)OCC(=O)NC(=O)C2CCCCC2)cc1[N+](=O)[O-]	11µM*	?	4%	-7%	-3%
CC(Sc1nc2ccccc2s1)C(=O)Nc1nnc(C(C)C)s1 (stereo not drawn)	2.8µM*	?	-9%	1%	7%
CCC1(c2cnc[nH]2)Cc2ccccc2C1	·	·	·	·	-1%
CCc1cc2c(cc3c(=O)n(CC(=O)NC4CCCCC4)ncn32)s1	·	·	2%	7%	·
O=C(CSc1oc(-c2ccco2)nc1S(=O)(=O)c1ccc(Br)cc1)c1ccc(Cl)cc1	·	·	?	12%	·
COC(=O)CC(NC(=O)c1ccc(C)cc1)c1ccccc1 (stereo not drawn)	8.9µM*	-30%	-7%	18%	0%
NC(=O)CC(NC(=O)c1ccccc1)c1ccc(N2CCC(Br)CC2)c([N+](=O)[O-])c1 (stereo not drawn)	?	13µM*	2%	-1%	2%
O=C(Nc1ccccc1Cl)c1ccc(COc2ccc3c(c2)CCC3)cc1	-27%	?	-2%	49%	7%
CCCn1nnc(NC(=O)c2ccc(Cl)cc2Cl)n1	21%	?	-5%	-10%	1%
C=C(C(=O)O)[C@@H]1CC[C@@]2(C)CCC[C@](C)(O)[C@@H]2C1	-3%	-6%	·	·	·
O=C(c1cc(C2CC2)nn1-c1ccccc1)N1CCN(Cc2ccccc2F)CC1	·	·	8.9µM*	1%	0%
SMILES	RORgamma inh	Gal4-VP16 FLuc	GLP1R inv ag	GLP1R cytotox	GLP-1R agonist
CC(C)n1c(CSCc2ccc(Cl)cc2Cl)n[nH]c1=S	1.4µM*	3.2µM*	-31%[7.66 µM]	?	0%
COC(=O)CCSCc1cn2cc(Cl)ccc2n1	6.3µM*	?	5%	-4%	-11%
CCn1ncc(Cl)c1C(=O)NC(=S)Nc1c(C)cc(C)cc1[N+](=O)[O-]	1.3µM*	13µM*	?	?	0%
Cc1ccc(Cl)cc1N1CCN(C(=O)COc2ccc3c(c2)CCC3)CC1	15%	-13%	10µM*	3%	20%
COc1ccc2cc(CNc3ccc(C)cc3)c(=O)n(CC(=O)Nc3ccc(C)cc3Cl)c2c1	·	·	8%	-2%	0%
CC(C)(C)C1CCc2c(sc(NC(=O)CSc3ncn[nH]3)c2C#N)C1 (stereo not drawn)	?	11µM*	20%	-14%	?
O=C(Cn1ccc2cc(S(=O)(=O)N3CCCCCC3)ccc21)NCCc1ccc(Cl)cc1	·	·	?	8%	·
C=CCn1c(-c2cnn(-c3ccccc3)c2N)n[nH]c1=S	?	21%	15%	-11%	9%
COc1ccc(C(=O)NC(=S)Nc2ccccc2N2CCOCC2)cc1Br	6.3µM*	6.3µM*	?	-21%	-2%
COc1ccc(OC)c(Nc2nc(-c3sc(NC(=O)CC(C)C)nc3C)cs2)c1	31%	-24%	11%	4%	-1%
COc1ccc(-n2nc(C(=O)N(C)c3cc(Cl)ccc3OC)c3c4ccccc4n(C)c3c2=O)cc1	·	·	3%	-10%	·
CCC1=NN(C(=O)c2ccccc2Br)C(O)(c2ccc(Br)cc2)C1 (stereo not drawn)	8.9µM*	?	?	?	-1%
O=C(CCCCl)NC(=S)Nc1cc(C(F)(F)F)ccc1N1CCOCC1	7.9µM*	?	?	?	16%
CCN(CC)c1ccc(/C=N/NC(=O)c2cccc(S(=O)(=O)Nc3ccccc3OC)c2)cc1	6.3µM*	8.9µM*	?	37%	6%
FC(F)Oc1ccccc1NC(=S)NCCc1ccccc1	·	·	?	11%	8%
O=C(O)CCCN1C(=O)/C(=C\c2ccco2)SC1=S	4µM*	1.3µM*	20%	?	3%
OCCCNC(=S)NC1CCCC1	-6%	-3%	16%	5%	4%
CCOC(=O)c1c(C)n(C)c2ccc(OCC(O)CNCCc3ccccc3)cc12 (stereo not drawn)	-12%	1%	11µM*	?	3%
Cc1cc(SCC(=O)Nc2cccnc2Cl)nc2ccccc12	-4%	17%	2%[0.307 µM]	24%[0.307 µM]	3%
COc1ccc(OCC(=O)N/N=C(\C)CC(=O)Nc2ccc(OC)cc2[N+](=O)[O-])cc1	?	-13%	3%	-10%	-6%
COc1cccc(CC2(CO)CCCN(Cc3ccc(CO)o3)C2)c1 (stereo not drawn)	8%	1%	-13%	13%	2%
COC(=O)[C@H]1[C@@H]2C[C@H]3c4[nH]c5ccccc5c4CCN3C[C@@H]2CC[C@@H]1O	5%	-5%	·	·	·
COc1cc(CNCCSc2nnnn2C)cc(Cl)c1OCc1ccccc1	·	·	?	5%	-1%
CCc1ccc(NC(=O)CSc2ccc(-c3sc(-c4ccccc4)nc3C)nn2)cc1	·	·	19%	3%	·
COC(=O)c1ccc(C(=O)OC)c(NC(=O)c2c(-c3ccccc3)noc2C)c1	·	·	?	-29%	-4%
Cc1ccc(CNC(=O)c2cc3c(=O)n4cccc(C)c4nc3s2)cc1	·	·	11%	13%	·
CCC/C=C/c1ccc(CN2C(C(C)C)C(=O)N(Cc3cn(CCC4OCCO4)nn3)CCS2(=O)=O)cc1 (stereo not drawn)	·	·	10µM*	-28%	3%
CC(C)NC(=S)NN=C1CCC(c2ccccc2)CC1 (stereo not drawn)	5.6µM*	11µM*	?	?	7%
